# Screens: PubChem BioAssay, several laboratories
# Most compounds without a hit are left out; they make up all but 5.9% or so of the library.
# ABHD5-PLIN5 inh: ABHD5-PLIN5 interaction inhibitors, primary screen, cell lysate, split luciferase complementation, luminescence | Split G. princeps luciferase complementation, 4 h | Perilipin-5 (Homo sapiens) + 1-acylglycerol-3-phosphate O-acyltransferase ABHD5 (Homo … | inhibition, % at 4 µM | actives 0.78% (n = 360,000);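 active = inhibition above the mean inhibition across every tested compound plus 3 SD, cut at about 22% in these data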;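 note: 0% = DMSO only wells and the 100% control is not disclosed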
# ALR inh: inhibitors of human ALR sulfhydryl oxidase, primary screen, biochemical, H2O2 detection, HRP-luminol luminescence, single point; FAD-linked sulfhydryl oxidase ALR (Homo sapiens), P55789; purified ALR, DTT oxidation; inhibition, % (no concentration beside the values); actives 3.8% (n = 290,000);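 active = mean replicate inhibition above about 79%, with every replicate also reaching it, limit read from the data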
# LANA-H2B inh: blockers of LANA interaction with H2A/H2B – biochemical, FP readout, HTS, primary screen | Protein LANA1 (Human herpesvirus 8 type P (isolate GK18)), Q9QR71 | cell-free LANA-H2A/H2B peptide, fluorescence polarization | inhibition, % (no concentration beside the values) | actives 0.6% (n = 320,000); in the data active = inhibition mostly above about 10%, no sharp cut-off; inactive = mostly below about 6.7%
# Rtt109 Vps75: inhibitors of C. albicans Rtt109/Vps75 HAT, primary screen, biochemical, ThioGlo CoA-SH fluorescence, plate reader; actives 0.16% (n = 330,000); AID 540336, 2011; Histone acetyltransferase RTT109 (Candida albicans (strain SC5314 / ATCC MYA-2876)), …; purified Rtt109/Vps75, 4 h; inhibition, % at 34.9 µM;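 active = inhibition of at least 50% in every replicate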
# PRMT1 FP inh: PRMT1 methyltransferase inhibitors, primary screen, biochemical, fluorescence polarization; actives 1.3% (n = 370,000); inhibition, % at 2.79 µM; recombinant PRMT1, activity-based probe fluorescence polarization; AID 652257, 2013;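 active = inhibition above about 21% made by adding two undisclosed values, limit read from the data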
# rCAG binder: binders of r(CAG) RNA repeats, primary screen, biochemical, fluorescence | actives 1.3% (n = 370,000) | AID 651821, 2012 | inhibition, % at 3 µM | r(CAG) RNA repeat, TO-PRO-1 dye displacement fluorescence;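 active = inhibition above the plate cutoff, the mean of all test compounds on that plate plus 3 SD, cut at about 35% in these data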;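 note: 0% = DMSO alone and 100% = 100 µM mitoxantrone as full dye displacement; higher means more dye released from RNA so lower well fluorescence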
# PRMT1 inh conf: PRMT1 methyltransferase inhibitors, confirmation, biochemical, fluorescence polarization, triplicate | recombinant His-PRMT1, activity-based probe fluorescence polarization | shares compounds with PRMT1 FP inh | inhibition, % at 2.79 µM | actives 42% (n = 3,300) | AID 687036, 2013;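 active = mean inhibition across replicates above the hit cutoff derived for the earlier primary screen, cut at about 22% in these data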
# Numbers without * were called inactive; / = no result given; ! = not confirmed by another sample.
SMILES,ABHD5-PLIN5 inh,ALR inh,LANA-H2B inh,Rtt109 Vps75,PRMT1 FP inh,rCAG binder,PRMT1 inh conf
COc1ccc(-c2cccc(NS(=O)(=O)c3cc([N+](=O)[O-])ccc3Cl)c2)nn1,-4,/,/,12,-8,31,/
CC(C)(C)Sc1ccc(N)nc1,1,1,-9,6,36*,3,2
COc1cccc(-n2c(=S)sc3c(=O)n(-c4ccccc4OC)c(=S)[nH]c32)c1,-4,2,/,-5,82*,7,21
CC1=NN(c2ccc(C)cc2C)C(=O)C1C(c1ccccc1O)C1C(=O)N(c2ccc(C)cc2C)N=C1C (stereo not drawn),-33,8,-2,37,0,13,/
Cc1cnc(C(=O)Nc2ccc(N3CCCCC3)cc2)cn1,12,-15,-4,3,2,0,/
CCc1nc2c(OCc3cc(Cl)cc(Cl)c3)cccn2c1N(C=O)Cc1ccc(OC)cc1,3,/,/,/,-2,3,/
Cc1ccccc1-c1nc2ccccc2c(=O)n1/N=C/c1ccccc1[N+](=O)[O-],-10,1,1,2,31*,-1,17
Cc1ccc(NC(=O)CCC(=O)N/N=C/c2cccs2)cc1,6,-3,0,5,-4,-2,/
Cc1cccc(NC(=O)c2cc(-c3ccco3)nc3ccccc23)n1,18,1,-1,6,35*,5,9
COC(=O)c1nc(NNC(=O)c2ccccc2)sc1-c1ccccc1,-8,13,-5,-5,43*,12,5
CC(C)(C)c1ccc(O)c(O)c1,-2,-7,1,-2,26*,4,17
O=C(COc1ccccc1)NC(=S)Nc1ccc(Br)cn1,-1,-2,-1,/,31*,-2,3
CC(=O)NC(c1ccc(F)c(F)c1)c1nc(-c2cccc(C(C)C)c2)cs1 (stereo not drawn),-6,/,/,/,-2,2,/
COc1ccc(CCNC2CC(=O)N(CCc3ccccc3)C2=O)cc1 (stereo not drawn),7,/,-4,/,45*,-7,-1
CCC(c1nnnn1-c1ccc2c(c1)OCCO2)N1CCN(c2cc(C)ccc2C)CC1 (stereo not drawn),-7,/,/,/,-8,4,/
CC(=O)c1cccc(S(=O)(=O)NC2CCSc3ccccc32)c1 (stereo not drawn),-12,/,0,6,31*,6,9
CC1(Cc2ccc(C(F)(F)F)nc2)C(=O)Nc2cc(-c3ccccc3Cl)ccc21 (stereo not drawn),-1,/,/,/,0,3,/
Cc1ccc(C2C(C(=O)c3ccco3)=C(O)C(=O)N2c2nnc(C)s2)cc1 (stereo not drawn),-9,/,0,3,30*,-4,5
O=C(CSc1nnc(-c2ccncc2)n1-c1ccccc1)Nc1ccc2c(c1)OCCO2,/,/,/,/,6,0,/
CCOC(=O)Cn1cc(CN2C(C(=O)OC)CN(Cc3ccc(OC)cc3)CCS2(=O)=O)nn1 (stereo not drawn),/,/,/,/,-6,0,/
CC(C)N1CCc2c(sc(NC(=O)C(F)(F)F)c2-c2nc3ccccc3s2)C1,/,/,/,/,31*,/,3
COC(=O)C1CN(CCc2ccccc2)CCS(=O)(=O)N1Cc1ccc(OC)cc1 (stereo not drawn),/,/,/,/,6,6,/
O=C(O)c1cc(-c2ccco2)nc2ccc(Br)cc12,29*!,98*,2,0,35*,28,7
